# RORg inh = qHTS for inhibitors of ROR gamma transcriptional activity. Nuclear receptor ROR-gamma (Mus musculus), P51450. Drosophila S2 Gal4-RORgamma UAS-luciferase reporter, 20 h. Potency, µM (highest dose often 53.6 µM), inactives show top-dose activity change, negative = inhibition, hits mostly inhibitors. actives 5.4% (n = 310,000); also: nearly all actives have a fitted effect of over 60% in size
# Target sequence (P51450 whole entry, looked up, the tested form may be a part): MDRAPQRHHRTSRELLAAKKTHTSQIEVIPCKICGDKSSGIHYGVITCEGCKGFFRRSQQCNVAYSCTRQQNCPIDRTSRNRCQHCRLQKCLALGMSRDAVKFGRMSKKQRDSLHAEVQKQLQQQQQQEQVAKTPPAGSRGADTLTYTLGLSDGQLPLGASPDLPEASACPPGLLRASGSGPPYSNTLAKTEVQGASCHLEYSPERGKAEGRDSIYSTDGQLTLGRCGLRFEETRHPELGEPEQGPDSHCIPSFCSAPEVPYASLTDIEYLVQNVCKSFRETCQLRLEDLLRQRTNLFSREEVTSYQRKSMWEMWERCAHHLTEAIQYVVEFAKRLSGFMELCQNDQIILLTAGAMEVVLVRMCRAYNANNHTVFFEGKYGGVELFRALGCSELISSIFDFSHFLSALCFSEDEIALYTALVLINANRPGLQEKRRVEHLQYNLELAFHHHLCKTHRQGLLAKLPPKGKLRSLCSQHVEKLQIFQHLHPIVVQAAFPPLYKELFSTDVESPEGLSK
#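 Luciferase reporter read in Schneider cells carrying Gal4-RORγ (mouse) and UAS-Photinus luciferase; cells given compound 1 h before 700 uM copper sulfate induction, then incubated 20 h at ambient temperature.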
# KinaseGlo FLuc = Counterscreen for Luciferase (Kinase-Glo TM) Inhibition; Luciferin 4-monooxygenase (Photuris pensylvanica), Q27757; Kinase-Glo luciferase, ATP luminescence, 8 min; Potency, µM (series often up to 38.3 µM), inactives show at the top dose activity change, negative = inhibition, most hits filed as inhibitors; actives 0.28% (n = 200,000); AID 1379, 2008; also: nearly all actives have a fitted effect of over 60% in size
#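 Recombinant Kinase-Glo luciferase, 10 uM ATP (linear range), luciferin; imidazole pH 7.2 / KCl / MgCl2 / Tween / BSA buffer; 8 min RT; luminescence.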
# VP16 counter = VP16 counterscreen qHTS for inhibitors of ROR gamma transcriptional activity | Drosophila S2 Gal4-VP16 UAS-luciferase, luminescence, 20 h | Potency, µM (doses to about 53.6 µM), for the others: top-dose activity, negative = inhibition, usual class: inhibitors | actives 3.5% (n = 310,000);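 also: Gal4-VP16 expression switched on by copper sulfate through the metallothionein promoter; nearly all actives have a fitted effect of over 50% in size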
# Numbers without * were called inactive; u = inconclusive; x = no result given; [ ] = remark or other dose. Most compounds without a hit are left out; they make up all but 6.4% or so of the library. Calls follow the shape of the dose curve; as a rule, active = well fitted curve in the direction sought with a large enough effect; inconclusive = small, poorly fitted or top-dose-only effect, or another doubt; inactive = no such curve, though single readings can be large; an effect the other way counts as inactive or inconclusive. % is scaled to controls: 0 for no effect and ±100 for the full control effect; potency is read from the fitted curve at half-maximal effect.
SMILES,RORg inh,KinaseGlo FLuc,VP16 counter
Cc1ccc(NC(=S)N(CCN2CCOCC2)Cc2ccccc2F)cc1Cl,10µM*,1%,u
CC(C)CCNC(=S)NC1CCCC1,2.8µM*,-3%,u
CCOc1cc(Cl)c(S(=O)(=O)NCCCN2CCOCC2)cc1Cl,-7%,x,4%
Brc1ccc(/C=N/Nc2ccc3ccccc3n2)cc1,7.9µM*,1%,u
Cc1ccc(OCCOC(=O)CCc2nc3ccccc3c(=O)[nH]2)cc1,-2%,1%,-8%
Cc1cccn2cc(COc3cccc([N+](=O)[O-])c3)nc12,1%,-2%,0%
O=C(CCCn1cnc([N+](=O)[O-])n1)Nc1cc(Cl)ccc1O,-12%,2%,-9%
CCn1ncc(CN2CCC(Oc3cc(C(=O)NC4CC4)ccc3OC)CC2)c1C,-28%,x,5%
O=C(Nc1ccc(Cl)c(Cl)c1)Nc1ccccc1O,u,x,-2%
COc1ccccc1N1CCN(C(=O)C2CCC(Cn3c(=S)[nH]c4ccccc4c3=O)CC2)CC1 (stereo unspecified),2.5µM*,0%,5µM*
Cc1nnc(N/N=C/c2cc(C)n(-c3ccc(F)cc3)c2C)n1N,11µM*,0%,u
Cc1[nH]n(-c2ccccc2)c(=O)c1C=Nc1ccc(S(=O)(=O)NC(N)=O)cc1,-10%,x,-20%
Cc1cc(N2CCN(c3nc4ccccc4s3)CC2)n2ncnc2n1,u,-8%,11µM*
COc1ccc(NC(=O)c2ccc(Cc3ccc(C)cc3)o2)cc1,29%,1%,2%
Cc1cc(C)cc(OC(C)C(=O)Nc2ccc(S(=O)(=O)Nc3cc(C)nc(C)n3)cc2)c1 (stereo unspecified),u,x,1%
O=C(CCc1ccc(Oc2cc([N+](=O)[O-])cc([N+](=O)[O-])c2)cc1)N1CCCCC1,u,15%,13µM*
COc1cccc(CN(C)C(=O)CCNC(=O)c2ccc(Br)cc2)c1,4%,x,4%
COc1cc(S(=O)(=O)Nc2ccccc2)ccc1N=Cc1c(C)[nH]n(-c2ccc(C)cc2)c1=O,43%,-15%,-10%
Cc1[nH]c2ccccc2c1/C=N/Nc1nc2ccccc2[nH]1,-2%,x,-19%
O=C(CSc1nnc(-c2cccnc2)o1)Oc1ccccc1,-14%,0%,-5%
COc1ccc(/C=N/NC(=O)CNC(=O)/C=C/c2ccccc2OC)cc1,1%,x,1%
CCOC(=O)C(CC)n1cnc2c(nnn2-c2ccc(F)cc2)c1=O (stereo unspecified),-2%,x,-1%
COc1ccc(S(=O)(=O)N2CCOC2CNC(=O)C(=O)NCCN2CCOCC2)cc1 (stereo unspecified),-24%,x,2%
CC(=O)c1nc(N2C(=O)CC(Cc3cccc(C)c3)C2=O)sc1C (stereo unspecified),30%,1%,-9%
Cc1cccc(Nc2nc3c(s2)CCCC3)c1,-6%,-5%,-18%
SMILES,RORg inh,KinaseGlo FLuc,VP16 counter
O=C(CN1CCCCC1)Nc1nc(-c2ccc(Cl)cc2)cs1,0%,x,-25%
Clc1ccc(/C=C\c2nccc3c2[nH]c2ccccc23)cc1,1.6µM*,-2%,u
Cc1ccc(S(C)(=O)=O)cc1C(=O)N1CC(C(N)=O)Oc2ccccc21 (stereo unspecified),-12%,x,-7%
O=C(O)c1cc(-c2ccc(/C=N/Nc3ccc([N+](=O)[O-])cn3)o2)ccc1Cl,12%,-1%,u
Cc1ccc(-c2csc(C3C(N)=NC(S)=C(C#N)C34CCCCC4)n2)cc1 (stereo unspecified),5µM*,17%,u
Cc1cccc(C(=O)Nc2ccc(C(=O)N3CCCCC3C)cc2)c1 (stereo unspecified),43%,x,13%
Oc1c(Br)cc(Br)cc1CNn1cnnc1,10%,x,28%
NC(=O)C[C@@H](N)c1nn[nH]n1,x,-3%[7.66 µM],x
Cc1oc(-c2ccccc2F)nc1CS(=O)CC(=O)NCc1ccc(F)cc1 (stereo unspecified),-24%,x,4%
CC(C)(C)OC(=O)NCc1ccc(NC(=O)c2nc[nH]c2C(=O)N[C@@H](Cc2ccccc2)C(=O)OCc2ccccc2)cc1,7.1µM*,x,u
CN(C(=O)CCc1nnc(CCCCc2ccccc2)o1)C1CCOCC1,32%,1%,3%
Cc1noc(C)c1-c1ccc2ncnc(NCc3cccn3C)c2c1,-2%,x,7%
O=S(=O)(Nc1nc2c(s1)CCCC2)c1ccc(F)cc1,15%,19%,-21%
CC1(C)OC1COc1c2ccoc2cc2oc(=O)ccc12 (stereo unspecified),-7%,2%,-11%
C[C@@H]1[C@H](O)[C@@H](C)/C=C/C=C/C=C/C=C/C=C/C=C/C=C/[C@H](O[C@@H]2O[C@H](C)[C@@H](O)[C@H](N)[C@@H]2O)C[C@@H]2O[C@](O)(C[C@@H](O)C[C@@H](O)[C@H](O)CC[C@@H](O)C[C@@H](O)CC(=O)O[C@H]1C)C[C@H](O)[C@H]2C(=O)O,0%,x,-1%
Cc1ccc(NC(=O)CCC(=O)NNC(=O)NC2CCCCC2)c(C)c1,28%,1%,-21%
Nc1ncc([N+](=O)[O-])c(N2CCCCCC2)n1,11µM*,x,-22%
Cc1cccc(NC(=O)N(Cc2nc3ccccc3c(=O)[nH]2)C2CCCC2)c1,-33%,-11%,-4%
CCCCc1nc2c(c3c1CC(C)OC3)CN(CCC(C)C)CC2 (stereo unspecified),-4%[10 µM],x,-4%[10 µM]
CCOc1ccccc1Nc1nc(-c2sc(NC(=O)c3cccc(Cl)c3)nc2C)cs1,11µM*,-1%,-28%
COC(=O)c1cc(O)cc(OC)c1Oc1cc(C)cc(O)c1C(=O)O,0%,x,7.1µM*
COc1ccc(Cl)cc1C(=O)NNC(=S)NC(=O)c1ccc(F)c(F)c1,7.1µM*,x,11µM*
O=C(Oc1cccc2cccnc12)c1ccc2c(c1)OCCO2,1.6µM*,-3%,2µM*
Cc1nc2nc(NC(=O)c3ccco3)[nH]n2c(=O)c1C,-10%,x,1%
O=C(c1ccc2c(c1)OCO2)C1CCCN(C(=O)c2cnn(Cc3ccccc3)c2)C1 (stereo unspecified),u,0%,7%
SMILES,RORg inh,KinaseGlo FLuc,VP16 counter
COC(=O)C1=NN(C(=O)c2ccc(Cl)cc2)C(O)(c2ccccc2)C1 (stereo unspecified),u,1%,u
O=C(NCCOc1cccc2cccnc12)c1cccs1,-4%,-1%,5%
CC(C)(C)NC(=S)N/N=C/c1cccnc1,5.6µM*,x,10µM*
CCn1c(-c2csc(-c3ccccc3)n2)n[nH]c1=S,2.5µM*,-4%,6.3µM*
S=C1CCSc2ccc(Cl)cc2N1,4µM*,2%,10µM*
CC(C)OC(=O)CCCCCN1C(=O)CSC1=S,-12%,5%,0%
CC1(C(=O)NCc2ccc(F)cc2)Oc2ccccc2NC1=O (stereo unspecified),-57%,1%,0.32µM*
CCN1CNC(=S)N(c2cccc(C)c2C)C1,11µM*,-1%,u
COc1ccc(C(=O)Nc2cc(C)nn2-c2ccc(F)cc2)cc1,-12%,x,2%
O=C(CN1CCCCC1)Nc1ccc(N2CCCCCC2)cc1,23%,-1%,8%
O=c1c2c(nc3n1CCCCC3)-c1ccccc1CC21CCCC1,18%,5%,-8%[0.365 µM]
CNC(=O)c1cc2c(s1)CCCCCC2,-17%,-1%,0%
Cc1ccc(C2=NN3C(C2)c2ccccc2OC32C(=O)Nc3ccccc32)cc1 (stereo unspecified),13µM*,-2%,u

# Screening data from PubChem.
